MEKK2 mut-MEK5: MEK5 binding signal on mutant MEKK2 PB1, primary screen, biochemical, multiplex bead flow cytometry, Alexa488-MEK5. Alexa488-MEK5 binding to MEKK2 mutant. percent response, % at 10 µM. hit rate 0.35% among 290,000; in the data active means percent response above about 24%, passing the limit was not always enough
CRFBP-R2 block: antagonists of CRF-BP/CRF-R2 complex, primary screen, cell-based, HEK293, calcium dye fluorescence, uHTS | CRF-induced calcium fluorescence | inhibition, % at 11.8 µM | AID 588475, 2011 | hit rate 0.59% among 350,000;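 active means inhibition of the ligand-induced calcium signal above about 50% at the single tested concentration, limit read from the data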
ABCB6 inh MLPCN: ABCB6 transporter inhibitors, primary screen, K562-ABCB6 cells, flow cytometry, MLPCN library; K562-ABCB6 porphyrin accumulation, 1 h; active compounds read low; fluorescence ratio to DMSO, % at 10 µM; hit rate 0.19% among 360,000;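 active means fluorescence ratio to DMSO below 75%, the collection mean minus 3 SD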;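 further: signal is porphyrin accumulated inside mitochondria; lower ratio means ABCB6 inhibition with less porphyrin fluorescence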
MEKK2 WT-MEK5: modulators of MEK5 binding to wildtype MEKK2, primary screen, biochemical, multiplex bead flow cytometry, Alexa488-MEK5. Alexa488-MEK5 binding to MEKK2 WT; actives lie on both sides. binding response (% of control), % at 10 µM. hit rate 1.1% among 290,000. AID 1531, 2009; in the data active means binding response below about 67% or above about 130%
CRFR2-BP ag: agonists of CRF-BP/CRF-R2 complex, primary screen, cell-based, HEK293, calcium dye fluorescence, uHTS; CRF-binding protein / CRF receptor 2 complex (human); calcium dye fluorescence (FLIPR); percent of saturating CRF peptide response; activation, % at 13.2 µM; hit rate 0.46% among 350,000; AID 588473, 2011;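 active means activation of at least 50%, plus an integration ratio under a set limit after plate pattern correction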
MEKK3 PB1 HTS: modulators of MEKK3-MEK5 PB1 binding, primary screen, biochemical, wildtype MEKK3, multiplex bead flow cytometry, Alexa488-MEK5; Mitogen-activated protein kinase kinase kinase 3 (Homo sapiens), Q99759; bead-based flow cytometry, Alexa488-MEK5 binding to MEKK3; actives lie on both sides; 0 = blocked by unlabeled MEK5, 100 = vehicle; binding response (% of control), % at 10 µM; hit rate 1.4% among 290,000;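 active means binding response more than 3 SD above or below the average of its plate-row segment, actives on both sides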;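 further: Alexa488 bead fluorescence after subtracting the streptavidin-only scavenger bead signal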
Target sequence (Q99759 whole entry, looked up): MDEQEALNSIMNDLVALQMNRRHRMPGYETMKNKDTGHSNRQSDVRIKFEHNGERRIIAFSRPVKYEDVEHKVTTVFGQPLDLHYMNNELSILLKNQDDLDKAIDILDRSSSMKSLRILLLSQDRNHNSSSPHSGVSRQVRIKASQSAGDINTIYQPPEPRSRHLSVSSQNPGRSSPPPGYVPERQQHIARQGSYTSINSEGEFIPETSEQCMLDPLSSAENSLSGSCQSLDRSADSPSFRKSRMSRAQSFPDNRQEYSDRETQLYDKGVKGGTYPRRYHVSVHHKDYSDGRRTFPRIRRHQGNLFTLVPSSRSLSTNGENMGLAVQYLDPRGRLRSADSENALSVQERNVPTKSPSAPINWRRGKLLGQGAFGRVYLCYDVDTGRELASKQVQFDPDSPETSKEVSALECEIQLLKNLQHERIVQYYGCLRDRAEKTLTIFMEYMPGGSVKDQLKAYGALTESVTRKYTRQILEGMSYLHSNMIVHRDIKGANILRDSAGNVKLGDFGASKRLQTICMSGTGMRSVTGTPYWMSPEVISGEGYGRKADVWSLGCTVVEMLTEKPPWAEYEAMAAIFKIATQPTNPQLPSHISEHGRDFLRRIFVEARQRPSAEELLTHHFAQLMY
Numbers stand for hits; - = inactive; . = no result shown; [ ] = dose if it differs, or a comment. This is a sample that favours compounds with a hit; in the whole collection about 2.9% have one here.

SMILES	MEKK2 mut-MEK5	CRFBP-R2 block	ABCB6 inh MLPCN	MEKK2 WT-MEK5	CRFR2-BP ag	MEKK3 PB1 HTS
C=CCN(c1ccccc1)S(=O)(=O)c1cccc(C(=O)OCC(=O)NCCOC)c1	-	55	-	-	-	-
CCSc1nnc(SCC(=O)c2c(N)n(C)c(=O)n(C)c2=O)s1	.	-	-	.	-	.
CC1N(C)c2cc(NC(=O)c3ccco3)ccc2C1(C)C (stereo not drawn)	-	-	-	-7.0	-	-
Cc1ccc(S(=O)(=O)Nc2cccnc2)cc1	-	-	-	-	-	-
Cc1nc(Sc2ccccc2)c(C#N)cc1-c1ccccc1	-	53	-	-	-	-
COC(=O)c1ccc2nc3c(cc2c1)[C@@H]1CCN2C(=O)CCC[C@H](C3)[C@H]12	.	87	-	.	-	.
COCCNC(=O)CCN1N=C(c2ccccc2)CCC1=O	-	-	-	-	-	-
CCCCN(CC)S(=O)(=O)c1ccc(C(=O)N(CCCN(C)C)c2nc3cc(C)cc(C)c3s2)cc1	-	-	-	162.0	-	145.0
Cc1[nH]nc2c1C(c1ccco1)C(C#N)=C(N)O2 (stereo not drawn)	-	-	-	-	-	-
Cc1nn2c(N3CCOCC3)cc(C(C)(C)C)nc2c1-c1ccccc1	-	-	-	-	-	-
Cn1c2ccccc2c(=O)c2c(=O)n(Cc3ccco3)c(-c3ccc(C(C)(C)C)cc3)nc21	-	.	.	-	.	-
COC(=O)C1=C(C(=O)OC)[C@@H]2N(C)c3ccc(OC)cc3[C@@]23C[C@@H](C(=O)OC)N(C(=O)C2CCC2)C3=N1	-	-	.	-	-	-
COc1cc(OC)cc(C(=O)NC(=S)NNC(=O)[C@H]2C[C@@H]2c2ccccc2)c1	-	-	-	-	163	-
COc1ccc(N(CC(=O)NCCc2ccc(OC)c(OC)c2)S(=O)(=O)c2c(C)noc2C)cc1	-	108	-	-	-	-
CCCCC[C@@H](C)N1C[C@H](COCc2ccccc2)Oc2cc(N3CCC[C@H]3COC)ccc2S1(=O)=O	.	.	-	.	.	.
O=C(CSc1c[nH]c2ccccc12)N1CCCc2ccccc21	-	-	-	-	-	-
CC1CN(C(c2ccco2)c2sc3ncnn3c2O)CC(C)O1 (stereo not drawn)	-	82	-	-	-	-
CN(C)c1ccc(NC(=O)CN2CCC(NC(=O)C3CCCCC3)CC2)cc1	30.0	-	-	137.0	-	-
Cc1ccc(-c2ccc(SCC(=O)NCC3CCCO3)nn2)cc1 (stereo not drawn)	-	83	-	-	-	-
C=CCN(c1ccccc1Cl)S(=O)(=O)c1cccc(C(=O)OCC(=O)N(C)C2CCS(=O)(=O)C2)c1 (stereo not drawn)	-	-	69	-	-	-
O=C(CSc1nc(-c2ccc(F)cc2)nc2ccc(F)cc12)Nc1cccc(C(=O)O)c1	-	-	-	-	-	-
O=C(c1ccco1)N1N=C(c2cccs2)CC1c1ccccc1O (stereo not drawn)	-	92.6	-	-	-	-
Cn1nc(-c2ccc(Cl)cc2)c2cc(C(=O)NC3CC3)sc21	-	-	-	-	-	-
Cc1ccc(Nc2c(O)nc[nH]c2=O)cc1	.	73	-	.	-	.
C[C@@H]1CN([C@@H](C)CO)C(=O)CCCn2nncc2CO[C@@H]1CN(C)S(=O)(=O)c1cccc(C#N)c1	.	-	-	.	-	.
SMILES	MEKK2 mut-MEK5	CRFBP-R2 block	ABCB6 inh MLPCN	MEKK2 WT-MEK5	CRFR2-BP ag	MEKK3 PB1 HTS
COc1ccc(NC(=O)CC2CC3CCC2C3)cc1S(=O)(=O)N1CCOCC1 (stereo not drawn)	.	-	-	.	-	.
O=C(c1cc([N+](=O)[O-])ccc1N1CCOCC1)N1CCN(c2ccccc2)CC1	-	.	-	-	.	-
Fc1ccc(C2c3cccn3CCN2C(=S)Nc2cccc(F)c2)cc1 (stereo not drawn)	-	53.0	-	-	-	-
O=C(O)c1cc(Cl)ccc1-c1ccc(/C=C/c2cc(C(F)(F)F)[nH]c(=O)n2)o1	-	-	-	-	205	-
O=C(CN1CCN(Cc2cccc(C(F)(F)F)c2)CC1)NCC(=O)Nc1ccc(F)c(F)c1F	.	-	-	.	-	.
O=C(C[C@H]1C/C=C\C[C@@H](Cc2ccc(F)cc2)C(=O)OC[C@@H]2CCCN2C1=O)NCCO	.	-	-	.	-	.
Cc1c(C(=O)NCCc2ccccc2)oc2ccccc12	-	-	-	-	-	-
CCOc1nc(C)ccc1-c1noc(-c2ccccn2)n1	-	111	-	-	-	-
CCCCN(C(=O)CSc1ncn[nH]1)c1c(N)n(Cc2ccccc2)c(=O)[nH]c1=O	.	70	-	.	-	.
Cc1cccc(C)c1NC(=O)CCCCCC1NC(=O)NC1C (stereo not drawn)	-	-	-	-	-	-
O=c1c2ccccc2nc2sc3ccccc3n12	-	-	-	-	-	-
CCOC(=O)c1cc(C#N)c(Oc2ccccc2OC)nc1-c1ccccc1	-	57	-	-	-	-
COc1cc(C#Cc2ccc3cc(C(C)(C)O)oc(=O)c3c2)cc(OC)c1	.	-	-	.	-	.
COc1ccc(S(=O)(=O)NC2CC(=O)N(c3ccccc3)C2)cc1C (stereo not drawn)	.	-	-	.	-	.
CC(C)CN1C(=O)C(=Nc2cccnc2)c2ccccc21	-	-	-	-	-	-
Cc1ccc(-c2csc(NC(=O)CSc3nc4ccccc4c(=O)n3CCCN(C)C)n2)cc1	67	-	-	207	-	-
CCOc1ccccc1N=C1SC(CC(=O)Nc2ccc(OC)cc2OC)C(=O)N1CCC1=CCCCC1 (stereo not drawn)	-	57	-	-	-	-
Cc1ccccc1C(=O)N1CCCC(N2CCN(Cc3ccc4c(c3)OCO4)CC2)C1 (stereo not drawn)	-	-	-	-	-	-
CC(=O)N(C)c1ccc(N=NC2C(=O)N(C(N)=S)N=C2C)cc1 (stereo not drawn)	-	51	-	-	-	-
Cc1cc(C(C#N)c2ccc(Cl)cc2)c(Cl)cc1NC(=O)c1cc(I)cc(I)c1O (stereo not drawn)	.	58	-	.	-	.
O=C1NC[C@@H](CCCCN2CCN(CC3CCCCC3)C(=O)C2=O)N(CC2CCCCC2)C1=O	.	.	-	.	.	.
O=C(NCCN1CCCCC1)c1ccc(F)cc1Cl	-	-	-	-	-	-
CCCOc1cccc(-c2nn(-c3ccccc3)cc2/C=C(\C#N)C(=O)NCCCn2ccnc2)c1	-	-	-	-	-	-
Cc1ccc(C(=O)CSc2ccc(-c3ccncc3)nn2)cc1	-	-	-	-	-	-
CCN1C(=O)/C(=C\C=C\c2ccccc2[N+](=O)[O-])SC1=S	-	69	-	-	-	-
O=C(Nc1nnc(-c2ccccc2)o1)c1nc2ccccc2s1	-	-	-	-	140	-
Cc1ccc(S(=O)(=O)Nc2cccc3ncccc23)s1	-	-	-	-1.0[inhibitor]	-	1.0[inhibitor]
